Measurements reported in PubChem BioAssay (Tox21).
Records with an inconclusive call do not appear. Calls of active or inactive are those of the source. Unless noted, the call rests on the fitted dose curve.

Experiments:
[1] = Nuclear factor erythroid 2-related factor 2/antioxidant responsive element (Nrf2/ARE) small molecule agonists: qHTS cell viability counter screen in human keratinocytes (AID 1919968; active means well fitted curve in the direction sought with a large enough effect in the repeat runs; an effect the other way counts as inactive or inconclusive; further: nearly all actives have a fitted effect of over 55% in size)
How it was run: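 Stably transfected HaCaT (KeratinoSens), 1,500/well. Test agents in DMSO were applied for 23 h, 37 C/5% CO2. CellTiter-Fluor was incubated 1 h before the fluorescence read.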

[2] = Nuclear factor erythroid 2-related factor 2/antioxidant responsive element (Nrf2/ARE) small molecule agonists: luciferase reporter gene qHTS assay in human keratinocytes (AID 1919969); further: nearly all actives have a fitted effect of over 35% in size
[3] = molecular target: Gonadotropin-releasing hormone receptor (Homo sapiens) (UniProt P30968); assay: Human gonadotropin-releasing hormone receptor (GnRHR) small molecule agonists, calcium flux assay in GnRHR-HEK293 cells (AID 1920063); further: nearly all actives have a fitted effect of over 35% in size
How it was run: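 Stable human GnRHR HEK293 line. 18 h plating, then calcium dye for 1 h at 37 C. Agonist-mode compound addition from DMSO stocks; fluorescence monitored 3 min.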

[4] = molecular target: KiSS-1 receptor (Homo sapiens) (UniProt Q969F8); assay: Human kisspeptin (KISS1R) small molecule agonists, calcium flux assay in KISS1R-HEK293 cells (AID 1920064; active means well fitted curve in the direction sought with a large enough effect in the repeat runs; an effect the other way counts as inactive or inconclusive)
How it was run: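 After overnight (18 h) culture at 37 C/5% CO2, human KISS1R-HEK293 cells received calcium dye for 1 h, then test compound; emission at 540 nm (excitation 480 nm) was tracked for 3 min.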

[5] = G protein-coupled receptor (GPCR) small molecule agonists, calcium flux assay: HEK293 wild type cell line counter screen (AID 1920065)
How it was run: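 Following 18 h incubation at 37 C/5% CO2, plates got calcium dye for 1 h; compounds, ATP or DMSO were then pinned in and fluorescence followed kinetically (480/540 nm).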

[6] = p53 small molecule agonists, cell-based qHTS assay with human liver microsomes (AID 1963577);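 further: p53 response element beta-lactamase reporter cells with liver microsomes plus NADPH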
How it was run: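 p53RE-bla cells; 5 h settle, 37 C/5% CO2; cpd + HLM 0.5 mg/mL + NADPH 0.5 mg/mL (final); 16 h 37 C; LiveBLAzer 2 h RT dark; fluorescence readout.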

[7] = p53 small molecule agonists, cell-based qHTS assay with rat liver microsomes (AID 1963578)
How it was run: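 Rat liver microsome activation: microsomes 0.5 mg/mL, NADPH 0.5 mg/mL final; p53RE-bla cells, 16 h 37 C; LiveBLAzer readout, 2 h RT dark.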

[8] = p53 small molecule agonists, cell-based qHTS assay with human liver microsomes: qHTS cell viability counter screen (AID 1963579); further: nearly all actives have a fitted effect of over 45% in size
How it was run: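 Luminescent CellTiter-Glo read-out, 30 min at room temperature, gauged cytotoxicity in p53RE-bla cells exposed 16 h at 37 C to DMSO-dissolved compounds with metabolic activation by human liver microsomes and NADPH, each 0.5 mg/mL final.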

[9] = p53 small molecule agonists, cell-based qHTS assay with rat liver microsomes: qHTS cell viability counter screen (AID 1963580); further: nearly all actives have a fitted effect of over 45% in size
How it was run: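 After the beta-lactamase ratio was read, CellTiter-Glo was added to the same wells and luminescence measured at 30 min; cells had been treated 16 h at 37 C with compounds, rat liver microsomes and NADPH (0.5 mg/mL final each).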

[10] = p53 small molecule agonists, cell-based qHTS assay: qHTS cell viability counter screen (AID 1963581); further: nearly all actives have a fitted effect of over 45% in size
How it was run: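 qHTS counter screen: 16 h compound exposure at 37 C of p53RE-bla HCT-116 cells (4,000 per well, seeded 5 h prior), cell viability by ATP luminescence.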

[11] = p53 small molecule agonists, cell-based qHTS assay (AID 1963582; active means well fitted activation curve with a large enough effect in the signal ratio in the repeat runs, not every such curve was filed as active; the % refers to the signal ratio)
How it was run: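 Measured: fluorescence from cleaved LiveBLAzer substrate. System: p53RE-bla cells, 16 h compound treatment at 37 C, 2 h substrate step at room temperature.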

[12] = molecular target: 5-hydroxytryptamine receptor 2A (Homo sapiens) (UniProt P28223); assay: 5-hydroxytryptamine receptor 2A (HTR2A) small molecule antagonists, cell-based qHTS assay (AID 1963586); further: nearly all actives have a fitted effect of over 45% in size
How it was run: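 CHO cells stably expressing human HTR2A were plated for 18 h at 37 C, then loaded with calcium dye for 1 h. Compounds were preincubated 5 min at room temperature before DOI (4 nM solution) was added. Kinetic fluorescence was read for 3 min.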

[13] = molecular target: 5-hydroxytryptamine receptor 2A (Homo sapiens) (UniProt P28223); assay: 5-hydroxytryptamine receptor 2A (HTR2A) small molecule agonists, cell-based qHTS assay (AID 1963587); further: nearly all actives have a fitted effect of over 30% in size
How it was run: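 CHO cells stably expressing human HTR2A, plated 18 h, loaded with calcium dye 1 h at 37 C. Agonist mode: compounds added and intracellular calcium fluorescence recorded kinetically for 2 min at 1 sec intervals.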

[14] = molecular target: Muscarinic acetylcholine receptor M1 (Homo sapiens) (UniProt P11229); assay: Cholinergic receptor muscarinic 1 (CHRM1) small molecule agonists, cell-based qHTS assay (AID 1963589); further: nearly all actives have a fitted effect of over 35% in size
How it was run: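 Kinetic fluorescence (1 s intervals) of calcium-sensitive dye in human M1 CHO cells after compound addition; cells pre-incubated 18 h at 37 C/5% CO2 and dye-loaded 1 h.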

[15] = cAMP Responsive Elements (CRE) small molecule antagonists, cell-based qHTS assay (AID 1963591; active means well fitted inhibition curve with a large enough effect in the signal ratio in the repeat runs, not every such curve was filed as active; the % refers to the signal ratio)
How it was run: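 Reporter line CRE-bla HEK 293T in dialyzed-FBS DMEM; cells preincubated 18 h, treated 3 h with compound plus NKH477 (0.25 uM final); LiveBLAzer FRET, 2 h RT.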

[16] = molecular target: D(2) dopamine receptor (Homo sapiens) (UniProt P14416); assay: Dopamine D2 receptor (DRD2) small molecule agonists, cell-based qHTS assay (AID 1963594); further: nearly all actives have a fitted effect of over 35% in size
How it was run: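 HEK293 cells stably expressing human DRD2, pre-treated with PDE inhibitor Ro20-1724 (0.1 mM final) and compound 10 min at room temperature, then stimulated with NKH477 (200nM […]) for 30 min. cAMP read by HTRF (665/620 nm).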

[17] = molecular target: D(2) dopamine receptor (Homo sapiens) (UniProt P14416); assay: Dopamine D2 receptor (DRD2) small molecule antagonists, cell-based qHTS assay (AID 1963595; active means well fitted inhibition curve with a large enough effect in the signal ratio in the repeat runs, with a control signal flat; the % refers to the signal ratio)
How it was run: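 Antagonist mode in DRD2-HEK293 cells: after compound addition with 0.1 mM Ro20-1724, cells received quinpirole (12 nM) and NKH477 (200 nM) for 30 min at room temperature; HTRF cAMP read after 1 h detection.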

[18] = cAMP Responsive Elements (CRE) small molecule agonists, cell-based qHTS assay (AID 1963590)
How it was run: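 Test agents in DMSO were incubated 3 h at 37 C/5% CO2 with CRE-bla HEK 293T cells seeded 18 h earlier; LiveBLAzer B/G FRET substrate was added and read after 2 h at room temperature.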

[19] = molecular target: Beta-2 adrenergic receptor (Homo sapiens) (UniProt P07550); assay: Adrenergic beta2 receptor (ADRB2) small molecule antagonists, cell-based qHTS assay (AID 1963592); further: series mostly up to about 92 µM; nearly all actives have a fitted effect of over 50% in size
How it was run: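 Assay format: CHO-ADRB2 cells, 18-20hr seeding at 37C/5% CO2, then compound plus 1nM isoproterenol agonist mix for 0.5hr RT. Homogeneous time-resolved fluorescence cAMP detection after 1hr, expressed as 665/615 nm ratio.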

Measured: Potency

Gonadotropin-releasing hormone receptor (Homo sapiens), sequence (P30968 whole entry, looked up): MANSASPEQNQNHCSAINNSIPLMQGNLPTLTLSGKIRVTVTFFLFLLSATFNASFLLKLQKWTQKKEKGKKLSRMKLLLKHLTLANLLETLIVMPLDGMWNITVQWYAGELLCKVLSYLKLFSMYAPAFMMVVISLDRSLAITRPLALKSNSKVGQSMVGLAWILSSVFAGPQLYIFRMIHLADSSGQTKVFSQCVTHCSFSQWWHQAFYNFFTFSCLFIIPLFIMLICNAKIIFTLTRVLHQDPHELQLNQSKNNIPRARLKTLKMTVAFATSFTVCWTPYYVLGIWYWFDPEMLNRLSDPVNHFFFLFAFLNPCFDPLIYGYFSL
5-hydroxytryptamine receptor 2A (Homo sapiens), sequence (P28223 whole entry, looked up): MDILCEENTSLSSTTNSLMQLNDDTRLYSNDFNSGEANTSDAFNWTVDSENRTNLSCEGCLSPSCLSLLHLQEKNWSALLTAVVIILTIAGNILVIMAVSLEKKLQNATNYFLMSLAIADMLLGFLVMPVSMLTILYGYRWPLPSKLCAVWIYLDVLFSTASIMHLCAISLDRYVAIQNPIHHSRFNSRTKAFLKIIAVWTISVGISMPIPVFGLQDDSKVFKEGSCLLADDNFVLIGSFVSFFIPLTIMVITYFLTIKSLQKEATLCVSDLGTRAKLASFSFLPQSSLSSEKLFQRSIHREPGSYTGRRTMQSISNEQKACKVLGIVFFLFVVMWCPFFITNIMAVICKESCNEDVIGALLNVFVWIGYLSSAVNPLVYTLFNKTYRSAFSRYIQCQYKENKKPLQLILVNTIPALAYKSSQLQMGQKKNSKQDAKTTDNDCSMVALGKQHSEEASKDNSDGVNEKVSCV
Beta-2 adrenergic receptor (Homo sapiens), sequence (P07550 whole entry, looked up): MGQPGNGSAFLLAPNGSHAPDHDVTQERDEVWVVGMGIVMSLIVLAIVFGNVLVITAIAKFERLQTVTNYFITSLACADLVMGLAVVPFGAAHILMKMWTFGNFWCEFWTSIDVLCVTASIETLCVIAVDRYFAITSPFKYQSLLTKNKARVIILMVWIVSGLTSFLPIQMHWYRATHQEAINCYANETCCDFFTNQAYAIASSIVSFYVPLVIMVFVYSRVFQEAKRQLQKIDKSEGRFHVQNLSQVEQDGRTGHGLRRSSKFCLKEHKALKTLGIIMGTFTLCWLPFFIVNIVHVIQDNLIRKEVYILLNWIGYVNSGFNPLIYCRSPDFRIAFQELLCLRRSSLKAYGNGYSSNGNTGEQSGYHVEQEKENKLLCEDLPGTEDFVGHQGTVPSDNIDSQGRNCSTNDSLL
D(2) dopamine receptor (Homo sapiens), sequence (P14416 whole entry, looked up): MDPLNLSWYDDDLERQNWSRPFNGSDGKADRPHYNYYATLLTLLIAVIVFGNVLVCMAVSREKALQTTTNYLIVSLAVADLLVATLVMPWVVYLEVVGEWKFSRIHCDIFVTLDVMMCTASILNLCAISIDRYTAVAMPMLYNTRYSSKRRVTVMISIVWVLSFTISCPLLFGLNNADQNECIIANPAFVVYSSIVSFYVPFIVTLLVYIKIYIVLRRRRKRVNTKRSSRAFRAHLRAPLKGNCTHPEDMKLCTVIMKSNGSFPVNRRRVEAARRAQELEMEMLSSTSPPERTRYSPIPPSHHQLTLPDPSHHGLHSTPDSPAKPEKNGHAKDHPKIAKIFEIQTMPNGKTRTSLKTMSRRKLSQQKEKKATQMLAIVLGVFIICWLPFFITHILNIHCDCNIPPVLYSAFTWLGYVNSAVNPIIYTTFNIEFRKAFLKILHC
Muscarinic acetylcholine receptor M1 (Homo sapiens), sequence (P11229 whole entry, looked up): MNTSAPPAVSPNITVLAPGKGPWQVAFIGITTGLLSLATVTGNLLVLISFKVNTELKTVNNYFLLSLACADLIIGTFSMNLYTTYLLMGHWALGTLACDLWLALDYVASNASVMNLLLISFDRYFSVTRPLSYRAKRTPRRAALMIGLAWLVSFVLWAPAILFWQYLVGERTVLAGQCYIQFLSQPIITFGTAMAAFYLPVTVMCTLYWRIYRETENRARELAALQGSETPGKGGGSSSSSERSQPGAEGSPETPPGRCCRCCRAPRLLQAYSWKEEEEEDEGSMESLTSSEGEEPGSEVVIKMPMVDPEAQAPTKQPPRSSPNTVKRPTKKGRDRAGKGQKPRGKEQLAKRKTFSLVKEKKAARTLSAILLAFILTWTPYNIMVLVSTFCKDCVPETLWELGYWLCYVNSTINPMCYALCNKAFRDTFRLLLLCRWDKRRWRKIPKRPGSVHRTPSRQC
KiSS-1 receptor (Homo sapiens), sequence (Q969F8 whole entry, looked up): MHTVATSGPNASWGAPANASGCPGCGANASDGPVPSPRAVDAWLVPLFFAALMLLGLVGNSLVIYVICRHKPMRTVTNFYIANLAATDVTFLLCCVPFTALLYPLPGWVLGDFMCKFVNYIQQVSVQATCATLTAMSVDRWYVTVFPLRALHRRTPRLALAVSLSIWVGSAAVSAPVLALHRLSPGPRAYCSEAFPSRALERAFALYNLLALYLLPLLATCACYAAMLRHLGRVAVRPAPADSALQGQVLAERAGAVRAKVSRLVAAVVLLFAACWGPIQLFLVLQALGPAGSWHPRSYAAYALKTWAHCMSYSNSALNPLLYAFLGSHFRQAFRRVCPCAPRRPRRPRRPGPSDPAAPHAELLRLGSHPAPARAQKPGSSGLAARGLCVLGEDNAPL

O=c1[nH]c(=O)n([C@H]2O[C@H](CO)[C@@H](O)[C@@H]2O)cc1/C=C\Br
not listed: [18] | [19]
inactive: all other assays above

COc1ccc(C)cc1[N+](=O)[O-]
not listed: [15] | [17]
inactive: all other assays above

CC(=O)[C@H]1CC[C@H]2[C@@H]3C=CC4=CC(=O)CC[C@@]4(C)[C@@H]3CC[C@]12C
not listed: [18]
inactive: all other assays above

CCN1CN(CC)CN(CC)C1
not listed: [15]
inactive: all other assays above

COc1ccc(-n2nc(CCC(=O)N(C)O)cc2-c2ccc(Cl)cc2)cc1
inactive: all assays above

CCCCOC(=O)C(C)Oc1ccc(Oc2ccc(C(F)(F)F)cn2)cc1 (stereo unspecified)
not listed: [15] | [16]
inactive: all other assays above

N#CSCC(=O)O
not listed: [17]
inactive: all other assays above

C=CC(C)(C)O
not listed: [15]
inactive: all other assays above

CCCCOCCOC(=O)COc1ccc(Cl)cc1Cl
not listed: [15] | [18]
inactive: all other assays above

CN1Cc2cc(C(=O)N3CCC(C4CCNCC4)CC3)ccc2NC(CC(=O)O)C1=O (stereo unspecified)
not listed: [18]
inactive: all other assays above

Cc1c(C)c2c(c(C)c1OC(=O)CCC(=O)O)CC[C@@](C)(CCC[C@H](C)CCC[C@H](C)CCCC(C)C)O2
inactive: all assays above

C[C@H](CN1CCCC1)C(=O)c1ccc(C(F)(F)F)cc1
not listed: [15]
inactive: all other assays above

OC(CCN1CCCCC1)(c1ccccc1)c1ccccc1
not listed: [17] | [18]
inactive: all other assays above

COc1c(Br)cc(Br)c(C)c1Br
inactive: all assays above

O=P(O)(O)Oc1ccccc1
inactive: all assays above

C=CC(C)(CCC=C(C)C)OC(=O)C(C)C (stereo unspecified)
not listed: [15] | [17]
inactive: all other assays above
